# Laboratory results reported in PubChem BioAssay.
# Activity calls are given as the source filed them.
# How the values were obtained:
# [1] = E. coli DRC41 culture turbidity changes, primary screen, E. coli filamentation inducer project, strain DRC41, OD650, 48 h (AID 1152);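 note: E. coli MC1000 strain DRC41 lacking acrAB efflux pump and sulA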; conditions: E. coli DRC41 (acrAB sulA), higher = more signal, called active from +8 up or from −8 down
# [2] = small-molecule binders of probe aLefty1, primary screen, biochemical, small-molecule microarray, 635/667 nm fluorescence (AID 1153); conditions: higher = more signal;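 note: score merges spot fluorescence with signal-to-noise ratio from the scanned slide images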
# [3] = PSAC antagonists in infected red cells, primary screen, cell-based, P. falciparum Indochina, OD700, 1 h (AID 1154); conditions: P. falciparum Indochina infected RBC osmotic lysis, higher = more signal, called active from +8 up or from −8 down
# [4] = PSAC antagonists in infected red cells, primary screen, cell-based, P. falciparum Indochina, OD700, 2 h (AID 1155);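 note: lysis reports solute entry through the parasite surface anion channel PSAC; channel blockers reduce lysis of infected cells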; conditions: P. falciparum Indochina infected erythrocytes, osmotic lysis OD700; higher = more signal, called active from +8 up or from −8 down
# [5] = osmotic lysis modulators in infected erythrocytes, primary screen, PSAC antagonist project, cell-based, P. falciparum Indochina, OD700, 3 h (AID 1156); conditions: higher = more signal, called active from +8 up or from −8 down
# [6] = PSAC antagonists in infected red cells, primary screen, cell-based, P. falciparum Indochina, OD700, 18 h (AID 1157); conditions: P. falciparum Indochina infected erythrocytes, osmotic lysis OD700, 18 h; higher = more signal, called active from +8 up or from −8 down
# [7] = modulators of S6 phosphorylation in cells, primary screen, cell-based, A549, cytoblot, luminescence, serum-stimulated (AID 1158); conditions: A549 phospho-S6 cytoblot, 5 h, higher = more signal;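 note: serum-stimulated A549 lung adenocarcinoma cells; signal is phosphorylated S6 detected by cytoblot immunostaining with HRP secondary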
# [8] = biological target: NADPH oxidase 2 (Homo sapiens) (UniProt P04839); assay: NOX2-dependent H2O2 signal modulators, primary screen, NOX inhibitor project, cell-based, HEK293-NOX2, PMA-stimulated, Amplex Red fluorescence (AID 1159); conditions: 45 min, higher = more signal, called active from +8 up or from −8 down; note: test concentration not given here
# [9] = biological target: NADPH oxidase 4 (Homo sapiens) (UniProt Q9NPH5); assay: NOX4-dependent H2O2 signal modulators, primary screen, NOX inhibitor project, cell-based, HEK293-NOX4, tetracycline-induced, Amplex Red fluorescence (AID 1160); conditions: 45 min, higher = more signal, called active from +8 up or from −8 down
# [10] = biological target: NADPH oxidase 5 (Homo sapiens) (UniProt Q96PH1); assay: NOX5-dependent H2O2 signal modulators, primary screen, NOX inhibitor project, cell-based, HEK293-NOX5, Amplex Red fluorescence (AID 1161); conditions: HEK293-NOX5, ionomycin, 45 min, higher = more signal
# [11] = A549 cell viability effects, profiling panel, calcein-AM fluorescence, 48 h, basal (AID 1162); conditions: higher = more signal; note: test concentration not given here
# [12] = adipocyte viability effects, profiling panel, cell-based, 3T3-L1 adipocytes, calcein-AM fluorescence, 48 h, basal (AID 1163); conditions: 3T3-L1 adipocytes viability, higher = more signal; note: test concentration not given here
# [13] = HepG2 cell viability effects, profiling panel, calcein-AM fluorescence, 48 h, basal (AID 1164); conditions: higher = more signal; note: test concentration not given here
# [14] = MM1S cell viability effects, profiling panel, calcein-AM fluorescence, 48 h, basal (AID 1165); conditions: higher = more signal;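 note: viability of MM1S multiple myeloma cells under basal unstimulated conditions; test concentration not given here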
# [15] = basal RPMI8226 viability, no added stimulus, profiling panel, cell-based, calcein-AM fluorescence, 48 h, PK04 Diversity Set (AID 1166); conditions: RPMI8226 myeloma viability, higher = more signal;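 note: cells grown under basal conditions without added stimulus; test concentration not given here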
# [16] = basal HepG2 mitochondrial membrane potential changes, profiling panel, cell-based, JC-1 fluorescence, 24 h, 100 nL compound (AID 1167); conditions: higher = more signal; note: test concentration not given here
# [17] = basal 3T3-L1 adipocyte mitochondrial potential changes, profiling panel, cell-based, JC-1 fluorescence, 3T3-L1 adipocytes, 24 h, 100 nL compound (AID 1168); conditions: JC-1 mitochondrial fluorescence, higher = more signal, called active from +8 up or from −8 down; note: test concentration not given here
# [18] = basal RPMI8226 mitochondrial membrane potential changes, profiling panel, cell-based, JC-1 fluorescence, 24 h, 100 nL compound (AID 1169); conditions: RPMI8226 myeloma, JC-1 mitochondrial potential fluorescence, higher = more signal; note: test concentration not given here
# [19] = basal MM1S mitochondrial membrane potential changes, profiling panel, cell-based, JC-1 fluorescence, 24 h, 100 nL compound (AID 1170); conditions: higher = more signal; note: test concentration not given here
# [20] = A549 lung cancer cell viability effects, profiling panel, resazurin fluorescence, 24 h, PK04 Diversity Set (AID 1171); conditions: higher = more signal, called active from +8 up or from −8 down; note: test concentration not given here
# NADPH oxidase 5 (Homo sapiens), sequence (Q96PH1 whole entry, looked up): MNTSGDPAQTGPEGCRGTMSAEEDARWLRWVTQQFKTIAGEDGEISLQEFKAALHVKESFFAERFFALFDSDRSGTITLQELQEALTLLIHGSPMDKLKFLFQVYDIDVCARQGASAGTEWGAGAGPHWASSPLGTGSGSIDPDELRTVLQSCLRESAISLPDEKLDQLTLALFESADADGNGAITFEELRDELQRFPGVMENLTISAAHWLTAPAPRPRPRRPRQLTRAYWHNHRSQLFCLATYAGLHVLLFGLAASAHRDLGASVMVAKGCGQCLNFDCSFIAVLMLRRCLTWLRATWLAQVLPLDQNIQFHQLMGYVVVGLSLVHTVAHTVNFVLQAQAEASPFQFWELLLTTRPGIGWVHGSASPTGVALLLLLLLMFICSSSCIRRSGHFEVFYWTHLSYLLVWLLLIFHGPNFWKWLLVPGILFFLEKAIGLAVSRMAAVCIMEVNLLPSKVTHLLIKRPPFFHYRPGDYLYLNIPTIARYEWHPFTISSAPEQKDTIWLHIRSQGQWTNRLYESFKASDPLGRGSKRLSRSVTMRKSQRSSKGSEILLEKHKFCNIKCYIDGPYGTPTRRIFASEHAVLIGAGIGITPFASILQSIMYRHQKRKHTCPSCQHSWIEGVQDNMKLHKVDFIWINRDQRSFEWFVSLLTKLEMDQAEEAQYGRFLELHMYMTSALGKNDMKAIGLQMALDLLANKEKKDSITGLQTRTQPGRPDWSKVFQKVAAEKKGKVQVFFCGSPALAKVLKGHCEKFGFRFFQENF
# NADPH oxidase 4 (Homo sapiens), sequence (Q9NPH5 whole entry, looked up): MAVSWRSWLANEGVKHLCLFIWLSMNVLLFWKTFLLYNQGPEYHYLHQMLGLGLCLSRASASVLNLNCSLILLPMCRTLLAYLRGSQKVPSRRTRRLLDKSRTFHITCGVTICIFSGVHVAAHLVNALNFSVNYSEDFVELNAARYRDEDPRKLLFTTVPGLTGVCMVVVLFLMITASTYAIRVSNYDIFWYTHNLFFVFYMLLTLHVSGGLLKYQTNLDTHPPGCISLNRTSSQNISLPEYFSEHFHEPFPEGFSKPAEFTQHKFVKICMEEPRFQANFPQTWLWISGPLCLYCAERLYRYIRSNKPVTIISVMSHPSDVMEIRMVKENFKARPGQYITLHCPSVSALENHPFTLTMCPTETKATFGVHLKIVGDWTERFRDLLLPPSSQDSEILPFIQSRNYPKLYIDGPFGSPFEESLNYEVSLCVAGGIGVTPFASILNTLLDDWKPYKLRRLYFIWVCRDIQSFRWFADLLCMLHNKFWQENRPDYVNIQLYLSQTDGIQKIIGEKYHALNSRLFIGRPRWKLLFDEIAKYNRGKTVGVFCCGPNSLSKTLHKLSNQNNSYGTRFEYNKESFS
# NADPH oxidase 2 (Homo sapiens), sequence (P04839 whole entry, looked up): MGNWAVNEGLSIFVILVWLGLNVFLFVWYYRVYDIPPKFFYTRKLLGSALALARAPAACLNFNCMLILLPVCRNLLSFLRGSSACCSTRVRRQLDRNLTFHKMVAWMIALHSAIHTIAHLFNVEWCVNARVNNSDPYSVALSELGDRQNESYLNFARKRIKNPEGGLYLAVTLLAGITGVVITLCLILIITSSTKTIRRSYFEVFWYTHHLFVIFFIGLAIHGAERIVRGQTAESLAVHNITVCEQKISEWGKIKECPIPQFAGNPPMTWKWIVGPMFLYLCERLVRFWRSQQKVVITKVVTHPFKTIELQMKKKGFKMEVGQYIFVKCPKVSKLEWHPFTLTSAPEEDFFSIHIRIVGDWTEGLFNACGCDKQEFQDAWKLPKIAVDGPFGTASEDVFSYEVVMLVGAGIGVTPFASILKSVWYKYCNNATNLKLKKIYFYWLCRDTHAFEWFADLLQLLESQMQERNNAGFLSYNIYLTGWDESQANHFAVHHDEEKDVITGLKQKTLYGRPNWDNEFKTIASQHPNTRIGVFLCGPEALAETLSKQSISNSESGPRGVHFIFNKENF
Compound,z-score [1],composite z-score [2],z-score [3],z-score [4],z-score [5],z-score [6],z-score [7],z-score [8],z-score [9],z-score [10],z-score [11],z-score [12],z-score [13],z-score [14],z-score [15],z-score [16],z-score [17],z-score [18],z-score [19],z-score [20]
C=CC[C@]1(C(=O)NCc2ccccc2)N=C(c2ccc(OCCCO)cc2)O[C@H]1c1ccccc1N=[N+]=[N-],0.0858 (inactive),0.222,31.8 (active),27.1 (active),3.46 (inactive),6.96 (inactive),0.0617,-1.8 (inactive),0.721 (inactive),-0.0713,-1.2,0.514,-0.0143,-1.77,-1.41,-0.456,0.474 (inactive),-0.938,0.0422,-0.888 (inactive)
CCC[C@@H]1C[C@@]1(CCC)[C@@H](NC(=O)c1ccccc1)c1cccc(Cl)c1,-1 (inactive),2.15,0.534 (inactive),0.364 (inactive),0.277 (inactive),0.839 (inactive),-0.841,0.46 (inactive),-0.107 (inactive),0.328,-0.927,-0.546,-0.0147,-1.78,-0.385,0.909,0.349 (inactive),0.466,-0.0307,0.908 (inactive)
C=CCNC(=O)[C@@H]1[C@H]2C(=O)O[C@H](c3ccccc3)[C@H](c3ccccc3)N2[C@H](c2ccccc2OCCO)[C@@]12C(=O)N(C(=O)OCCOC)c1ccccc12,-0.91 (inactive),0.238,2.92 (inactive),1.24 (inactive),-0.693 (inactive),1.05 (inactive),-0.458,1.88 (inactive),-0.691 (inactive),-0.1,-0.798,0.955,-1.69,-2.24,-3.37,-0.186,0.149 (inactive),-0.813,-0.287,-2.03 (inactive)
O=C1c2ccccc2[C@](Cc2ccccc2I)(C(=O)NCC(F)(F)F)[C@H](c2ccc(CO)cc2)N1Cc1ccccc1Cl,0.193 (inactive),-0.105,4.4 (inactive),0.208 (inactive),1.84 (inactive),0.499 (inactive),0.312,2.69 (inactive),0.566 (inactive),1.05,0.0986,0.46,0.0068,-1.06,-1.55,0.798,0.149 (inactive),-0.68,-1.34,1.57 (inactive)
CCOC(=O)C[C@H]1[C@H](OC(=O)c2ccc(C(=O)c3ccccc3)cc2)[C@@H](NC(=O)c2ccccc2)c2cc(OCCCO)ccc2N1C(=O)Cc1ccc(OC)cc1,-0.126 (inactive),-0.185,3.37 (inactive),0.656 (inactive),-0.391 (inactive),0.259 (inactive),-0.0114,0.924 (inactive),0.983 (inactive),1.45,1.21,-0.0981,0.316,-0.797,0.0179,1.95,0.591 (inactive),-0.696,-0.231,0.261 (inactive)
O=C1[C@@]23C=C(Br)[C@H](C[C@@H]2CCOC3)[C@@]12CO2,-0.0625 (inactive),-0.216,-0.306 (inactive),-0.261 (inactive),-0.0502 (inactive),0.0369 (inactive),-0.31,-0.172 (inactive),0.723 (inactive),-0.34,0.845,-0.711,-0.0809,-1.89,-0.491,-1.08,-0.0633 (inactive),-0.849,-0.688,-0.309 (inactive)
O=C1O[C@@H](c2ccccc2)[C@@H](c2ccccc2)N2[C@@H](c3ccccc3OCCO)[C@]3(C(=O)Nc4ccccc43)[C@@H](C(=O)Nc3nc4ccccc4s3)[C@H]12,0.533 (inactive),1.14,2.02 (inactive),1.59 (inactive),0.0197 (inactive),-1.52 (inactive),1.53,0.188 (inactive),-0.547 (inactive),-1.6,-2.12,1.18,-1.98,-3.17,-4.44,-2.85,3.87 (inactive),-1.3,-1.54,-1.52 (inactive)
CCN(CC)c1ccc(N2CC=CC34O[C@@H]5C=CCCOC(=O)C5[C@H]3C(=O)N(CCCCCCO)[C@@H]4C2=O)cc1 (stereo not given in full),3.12 (inactive),-0.0361,1.25 (inactive),0.392 (inactive),0.474 (inactive),-0.53 (inactive),0.872,-0.089 (inactive),0.576 (inactive),0.762,0.75,1.45,0.239,1.97,0.401,0.432,-0.641 (inactive),-0.197,-0.585,1.02 (inactive)
C=CCC(OC(C)=O)[C@@H]1[C@@H](N(Cc2ccc(-c3ccccc3)cc2)C(=O)c2cccc3ccccc23)c2cc(OCCCO)ccc2N1C(=O)c1ccc(-c2ccccc2)cc1 (stereo not given in full),0.82 (inactive),0.46,0.353 (inactive),1.06 (inactive),-0.291 (inactive),0.358 (inactive),0.121,0.299 (inactive),-0.394 (inactive),-4.31,0.143,0.286,0.391,0.139,-0.094,3.13,0.266 (inactive),-0.745,-0.00624,0.126 (inactive)
